# Data published in the supplement of paper PMC9262897, “Low-cost anti-mycobacterial drug discovery using engineered E. coli” (Nature Communications, 2022).
# Where a name gives a salt, the structure may show the parent alone. ± gives the standard deviation of the averaged measurements.
# Test system: E. coli TESEC Mtb Alr
# Assay: growth (OD600 after 10 h); higher = more growth (less inhibition)
# Details: arabinose 100 nM; compound 0.1 mM; raw OD600 reference: median of DMSO wells 0.413, cell-free background 0.052
# Method: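 TESEC Mtb Alr E. coli (ΔaraC ΔtolC ΔentC Δalr ΔdadX, arabinose-inducible Mtb Alr) or the Alr+ wild-type control strain, grown in defined M9-fructose medium without D-alanine in 96-well plates with Prestwick library compounds at 0.1 mM and 1% DMSO. Low Alr induction is 0.1 µM arabinose and high induction is 10 mM arabinose.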
row,Compound,growth
1,CN(C)CC/C=C1/c2ccccc2COc2ccc(CC(=O)O)cc21 [Olopatadine hydrochloride],0.425 ± 0.0062
2,C[C@]12CCC(=O)C=C1C=C[C@@H]1[C@@H]2CC[C@@]2(C)[C@H]1CC[C@@]21CCC(=O)O1 [Canrenone],0.363 ± 0.0069
3,CCC(C)n1ncn(-c2ccc(N3CCN(c4ccc(OCC5COC(Cn6cncn6)(c6ccc(Cl)cc6Cl)O5)cc4)CC3)cc2)c1=O (stereo unspecified) [Itraconazole],0.441 ± 0.027
4,CCCOc1ccc(C(=O)OCCN(CC)CC)cc1N [Proparacaine hydrochloride],0.408 ± 0.017
5,COc1ccc([C@@H]2Sc3ccccc3N(CCN(C)C)C(=O)[C@@H]2OC(C)=O)cc1 [Diltiazem hydrochloride],0.413 ± 0.0022
6,CCc1cccc2c3c([nH]c12)C(CC)(CC(=O)O)OCC3 (stereo unspecified) [Etodolac],0.409 ± 0.011
7,N=C(N)NC(=O)c1nc(Cl)c(N)nc1N [Amiloride hydrochloride dihydrate],0.407 ± 0.014
8,N=C(N)c1ccc(OCCCCCOc2ccc(C(=N)N)cc2)cc1 [Pentamidine isethionate],0.28 ± 0.16
9,COc1ccccc1O [Guaiacol],0.407 ± 0.016
10,CN(C)CCOC1=Cc2ccccc2Sc2ccc(Cl)cc21 [Zotepine],0.41 ± 0.0042
11,CC(=O)N[C@@H](CS)C(=O)O [Acetylcysteine],0.4122 ± 0.0033

# Same assay, conditions: arabinose 10000000 nM; compound 0.1 mM; raw OD600 reference: median of DMSO wells […], cell-free background 0.052
row,Compound,growth
1,Cc1onc(-c2c(F)cccc2Cl)c1C(=O)N[C@@H]1C(=O)N2[C@@H]1SC(C)(C)[C@@H]2C(=O)O [Flucloxacillin sodium],0.33 ± 0.021
2,CN(C/C=C/c1ccccc1)Cc1cccc2ccccc12 [Naftifine hydrochloride],0.052 ± 0.0013
3,COc1ccccc1Oc1c(NS(=O)(=O)c2ccc(C(C)(C)C)cc2)nc(-c2ncccn2)nc1OCCO [Bosentan],0.237 ± 0.015
4,O=C(O)CCC(=O)Nc1ccc(S(=O)(=O)Nc2nccs2)cc1 [Succinylsulfathiazole],0.317 ± 0.014
5,NC(=O)OCC(O)COc1ccc(Cl)cc1 (stereo unspecified) [Chlorphensin carbamate],0.366 ± 0.023
6,C(=C\c1ccccc1)/CN1CCN(C(c2ccccc2)c2ccccc2)CC1 [Cinnarizine],0.375 ± 0.0072
7,Cc1ccccc1OCC(O)CO (stereo unspecified) [Mephenesin],0.373 ± 0.0043
8,O=C(O)CN(CCN(CC(=O)O)CC(=O)O)CCN(CC(=O)O)CC(=O)O [Pentetic acid],0.061 ± 0.001
9,CC(=O)OCC(=O)[C@@]1(OC(C)=O)[C@@H](C)C[C@H]2[C@@H]3C[C@H](F)C4=CC(=O)C=C[C@]4(C)[C@@]3(F)[C@@H](O)C[C@@]21C [Diflorasone Diacetate],0.289 ± 0.0096
10,O=C1C(CC[S+]([O-])c2ccccc2)C(=O)N(c2ccccc2)N1c1ccccc1 (stereo unspecified) [Sulfinpyrazone],0.33 ± 0.011
11,O=C(CCNNC(=O)c1ccncc1)NCc1ccccc1 [Nialamide],0.337 ± 0.023
12,C[N+]1(C)CCC(=C(c2ccccc2)c2ccccc2)CC1 [Diphemanil methylsulfate],0.36 ± 0.015
13,Cc1ccc(C)c(OCCCC(C)(C)C(=O)O)c1 [Gemfibrozil],0.261 ± 0.011
14,O=C1CCc2cc(OCCCCc3nnnn3C3CCCCC3)ccc2N1 [Cilostazol],0.145 ± 0.015
15,COc1cc(C(=O)NCc2ccc(OCCN(C)C)cc2)cc(OC)c1OC [Trimethobenzamide hydrochloride],0.354 ± 0.022
16,Cc1nnc(SCC2=C(C(=O)O)N3C(=O)[C@@H](NC(=O)Cn4cnnn4)[C@H]3SC2)s1 [Cefazolin sodium salt],0.363 ± 0.0051
17,N#Cc1ccc(C(c2ccc(C#N)cc2)n2cncn2)cc1 [Letrozole],0.309 ± 0.016
18,CCOc1nc2cccc(C(=O)O)c2n1Cc1ccc(-c2ccccc2-c2nnn[nH]2)cc1 [Candesartan],0.355 ± 0.0055
19,CC(CNC1CCCCC1)OC(=O)c1ccccc1 (stereo unspecified) [Hexylcaine hydrochloride],0.309 ± 0.0087
20,C#C[C@]1(O)CC[C@H]2[C@@H]3CCC4=Cc5oncc5C[C@]4(C)[C@H]3CC[C@@]21C [Danazol],0.309 ± 0.026

row,Compound,growth
1,CC1CC(OC(=O)c2ccccc2O)CC(C)(C)C1 (stereo unspecified) [Homosalate],0.332 ± 0.016
2,CCOc1ccc2c(c1)C(C)=CC(C)(C)N2 [Ethoxyquin],0.167 ± 0.068
3,CN(C)CCN(Cc1ccc(Cl)cc1)c1ccccn1 [Chloropyramine hydrochloride],0.314 ± 0.012
4,COc1ccc([C@@H]2CC(=O)c3c(O)cc(O[C@@H]4O[C@H](CO[C@@H]5O[C@@H](C)[C@H](O)[C@@H](O)[C@H]5O)[C@@H](O)[C@H](O)[C@H]4O)cc3O2)cc1O [Hesperidin],0.388 ± 0.028
5,CO[C@H]1C[C@H](O[C@H]2[C@H](C)[C@@H](O[C@@H]3O[C@H](C)C[C@H](N(C)C)[C@H]3OC(C)=O)[C@@H](C)C[C@@]3(CO3)C(=O)[C@H](C)[C@@H](OC(C)=O)[C@@H](C)[C@@H](C)OC(=O)[C@@H]2C)O[C@@H](C)[C@@H]1OC(C)=O [Troleandomycin],0.0707 ± 0.017
6,CCCCCN(CCCCC)C(=O)C(CCC(=O)O)NC(=O)c1ccc(Cl)c(Cl)c1 (stereo unspecified) [Lorglumide sodium salt],0.161 ± 0.025
7,CC(Oc1ccccc1)C(=O)N[C@@H]1C(=O)N2[C@@H]1SC(C)(C)[C@@H]2C(=O)O (stereo partly specified) [Phenethicillin potassium salt],0.367 ± 0.0061
8,C#C[C@]1(O)CC[C@H]2[C@@H]3CCC4=CC(=O)CC[C@@H]4[C@H]3CC[C@@]21C [Norethindrone],0.233 ± 0.014
9,CC[C@H](C)[C@H](N)C1=N[C@H](C(=O)N[C@@H](CC(C)C)C(=O)N[C@H](CCC(=O)O)C(=O)N[C@H](C(=O)N[C@H]2CCCCNC(=O)[C@H](CC(N)=O)NC(=O)[C@@H](CC(=O)O)NC(=O)[C@H](Cc3cnc[nH]3)NC(=O)[C@@H](Cc3ccccc3)NC(=O)[C@H]([C@@H](C)CC)NC(=O)[C@@H](CCCN)NC2=O)[C@@H](C)CC)CS1 [Bacitracin],0.348 ± 0.028
10,CN(C)CC/C=C1/c2ccccc2COc2ccc(CC(=O)O)cc21 [Olopatadine hydrochloride],0.361 ± 0.013
11,C[C@]12CCC(=O)C=C1C=C[C@@H]1[C@@H]2CC[C@@]2(C)[C@H]1CC[C@@]21CCC(=O)O1 [Canrenone],0.144 ± 0.031
12,CCC(C)n1ncn(-c2ccc(N3CCN(c4ccc(OCC5COC(Cn6cncn6)(c6ccc(Cl)cc6Cl)O5)cc4)CC3)cc2)c1=O (stereo unspecified) [Itraconazole],0.368 ± 0.015
13,CCCOc1ccc(C(=O)OCCN(CC)CC)cc1N [Proparacaine hydrochloride],0.354 ± 0.024
14,COc1ccc([C@@H]2Sc3ccccc3N(CCN(C)C)C(=O)[C@@H]2OC(C)=O)cc1 [Diltiazem hydrochloride],0.3 ± 0.013
15,CCc1cccc2c3c([nH]c12)C(CC)(CC(=O)O)OCC3 (stereo unspecified) [Etodolac],0.264 ± 0.013
16,N=C(N)NC(=O)c1nc(Cl)c(N)nc1N [Amiloride hydrochloride dihydrate],0.392 ± 0.015
17,N=C(N)c1ccc(OCCCCCOc2ccc(C(=N)N)cc2)cc1 [Pentamidine isethionate],0.0605 ± 0.0026
18,COc1ccccc1O [Guaiacol],0.356 ± 0.009
19,CN(C)CCOC1=Cc2ccccc2Sc2ccc(Cl)cc21 [Zotepine],0.0544 ± 0.0015
20,CC(=O)N[C@@H](CS)C(=O)O [Acetylcysteine],0.344 ± 0.0049
